# Test results reported in PubChem BioAssay (NCI).
# Compounds without any hit were thinned out: in the full panel of roughly 83,000, 20% have a hit.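 Cell lines were cultured in 96-well plates, exposed to a single compound concentration, and assessed for percent growth 48 hours later.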 The source made the active and inactive calls. Rule for the calls: active = growth percent below 10; inactive = the rest.
# System: UACC-257 melanoma
# Test: NCI-60 one-dose screen, 48 h (100 = growth as untreated, 0 = no growth, -100 = all killed)
# Settings: 10 µM unless noted
row,SMILES,growth
1,Cc1nn(-c2ccccc2)c(Cl)c1/C=C/C(=O)c1ccc(F)cc1,88.9% (inactive)
2,COc1cc2oc(-c3cccc(C(=O)Nc4ccc(Br)cc4)c3)cc(=O)c2c(OC)c1OC,80.1% (inactive)
3,CC1=C(C(=O)/C=C/c2c[nH]c3ccccc23)C(c2ccccc2)NC(=S)N1 (stereo not drawn),102% (inactive)
4,CCCCCN1C=C/C(=C\C(=O)N(C)c2ccc(Oc3ccccc3)cc2)c2ccccc21,74.2% (inactive)
5,Cn1cc(-c2nc(-c3c[nH]c4c(Cl)nccc34)cs2)c2cc(Br)ccc21,54.1% (inactive)
6,COc1ccc(/C=C2\Oc3cc(OCCCN4CCCCC4)ccc3C2=O)cc1OC,102% (inactive)
7,Cc1cc2nc3c4cc(C=O)ccc4n(CCN(C)C)c3nc2cc1C,11.4% (inactive)
8,S=c1cc(S)c2cc(Br)ccc2[nH]1,87.1% (inactive)
9,O=C(/C(=C\c1ccc([N+](=O)[O-])cc1)S(=O)Cc1ccc(Cl)cc1)c1ccc(Cl)cc1 (stereo not drawn),100% (inactive)
10,COc1cc(CC(=O)c2ccc(O)c(OC)c2)ccc1O,80.1% (inactive)
11,O=C(NCCc1ccccc1)Nc1ccc2cc3ccc(NC(=O)NCCc4ccccc4)cc3nc2c1,85.6% (inactive)
12,C=C(C)[C@@H]1CC[C@]2(C(=O)N3CCN(C)CC3)CC[C@]3(C)[C@H](CC[C@@H]4[C@@]5(C)C/C(=C/c6cccnc6)C(=O)C(C)(C)[C@@H]5CC[C@]43C)[C@@H]12,66.6% (inactive)
13,COc1cc2nc(-c3ccc(Cl)cc3)cc(OCCCN3CCC(O)CC3)c2cc1OC,8.39% (active)
14,O=S(=O)(NCCNc1nccc(-c2c(-c3cccc(O)c3)nc3occn23)n1)c1ccccc1,17.7% (inactive)
15,NC(=NCCCOc1ccc(F)cc1)Nc1ccc(Cl)cc1,13.4% (inactive)
16,C#Cc1cccc(NC(=O)c2cccc(NC(=O)CCl)c2)c1,28.1% [8.25 µM] (inactive)
17,CCN1Cc2nc3sc(C)c(C)c3c(=O)n2C=C1C,69.3% (inactive)
18,O=C1Nc2cc(-c3cccc([N+](=O)[O-])c3)ccc2/C1=C/c1ccc[nH]1,107% (inactive)
19,C[C@H]1[C@H](C)CC[C@]2(C(=O)NCC#CCN3CCN(C)CC3)CC[C@]3(C)C(=CC[C@@H]4[C@@]5(C)Cc6c([nH]c7ccccc67)C(C)(C)[C@@H]5CC[C@]43C)[C@H]12,97% (inactive)

row,SMILES,growth
1,COc1cc(/C=C/c2cc(O)c(C(C)=O)c(O)c2)cc2c1O[C@]1(C)CC[C@@H](O)C(C)(C)[C@H]1C2,76.4% (inactive)
2,N#CC1=C(N)Oc2c(cnn2-c2ccc([N+](=O)[O-])cc2[N+](=O)[O-])C1c1ccccc1 (stereo not drawn),94.1% (inactive)
3,COc1ccc(C(=O)c2cc(C)c(OC)c(C)c2)c(OC)c1N(C(=O)CCl)C(=O)CCl,46.2% (inactive)
4,CCC(=O)Oc1ccc(/C(=C(\C)c2ccccc2)c2ccc(OCCN3CCCCC3)cc2)cc1,72.1% (inactive)
5,Cc1ccc(NC(=O)c2cc(-c3nc4ccccc4s3)c(=O)n(NS(=O)(=O)c3ccc(Cl)cc3)c2N)cc1,104% (inactive)
6,O=C1Nc2ccc(F)cc2/C1=C\c1c(-c2ccccc2)nc2ccccn12,90.7% (inactive)
7,O=C(NO)c1ccc(-n2nc(-c3ccccc3)c3ccccc32)cc1,78.5% (inactive)
8,O=C1Nc2ccccc2/C1=C\c1c(-c2ccc(F)cc2)nc2ccccn12,102% (inactive)
9,Oc1cccc(CCc2ccc(Oc3cc(CCc4cccc(O)c4)cc(O)c3O)cc2)c1,95.6% (inactive)
10,CCCCCCCC(=O)OCC/C=C/C1OC1C1OC(=O)/C=C\C=C\C(=O)N(C(C)=O)C(=O)/C=C(/C)CCC2OC2C1OC(=O)NC(C)=O (stereo not drawn),84.2% (inactive)
11,Cc1ccc(NS(=O)(=O)c2ccc(-c3cnc(C4CC4)o3)cc2)cc1C(F)(F)F,73.7% (inactive)
12,CNC(=O)c1cncc(Cn2nc(C)c(NC(=O)c3ccc(COc4ccc(C(F)(F)F)cc4C)cc3)c2C)c1,18.4% (inactive)
13,Cc1cc(C)c(S(=O)(=O)Oc2ccccc2[N+](=O)[O-])c(C)c1,32.4% (inactive)
14,C=C1C(=O)O[C@H]2[C@H]1CC/C(CNC(=O)C(C)c1ccc(CC(C)C)cc1)=C\CC[C@@]1(C)O[C@@H]21 (stereo partly drawn),-11.4% (active)
15,NC(=S)N1N=C(c2ccccc2)CC1c1cn(-c2ccccc2)nc1-c1ccc(OCc2ccccc2)cc1 (stereo not drawn),92.9% (inactive)
16,CN1CCN(C(=O)[C@]23CCC(C)(C)C[C@H]2C2=CC[C@@H]4[C@@]5(C)C/C(=C/c6cccnc6)C(=O)C(C)(C)[C@@H]5CC[C@@]4(C)[C@]2(C)CC3)CC1,43.7% (inactive)
17,O=C1Nc2cc(-c3cccc(O)c3)ccc2/C1=C/c1ccc[nH]1,46% (inactive)
18,COc1ccc(/C=C/c2nc(Nc3ccc(S(=O)(=O)NC(C)=O)cc3)c3ccccc3n2)cc1,89.4% (inactive)
19,CCNC(=O)Oc1ccc(/C(=C(\C)c2ccccc2)c2ccc(OCCN3CCCCC3)cc2)cc1,-26.4% (active)
